# From the supplement of paper PMC6411743
# ± gives the standard deviation of the averaged measurements. The full data set covers some 6,500 targets. This sample favours those with the largest changes.
# What was measured:
# Experiment in all cases: NP40-soluble protein abundance relative to vehicle (solubility fold change) (ratio); higher = more soluble protein in presence of ATP
# [1] = biological target: A0A087WWP8 (UniProt Q5VWQ0)
# How it was run: (§1)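 Across three independent experiments, values are fold changes against the detergent-processed vehicle for each replicate, based on vsn-normalised intensities. The samples were Jurkat crude lysate treated with eight concentrations (0.1 to 10 mM) for 10 min at room temperature and then 3 min at 37 °C. Lysate was solubilised with 0.8% NP40 and benzonase, ultracentrifuged, and the supernatant analysed by TMT-labelled LC-MS/MS.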
# [2] = biological target: T1, A0A087WWS1|Q96FV9 (UniProt Q96FV9)
# T1 sequence (whole entry): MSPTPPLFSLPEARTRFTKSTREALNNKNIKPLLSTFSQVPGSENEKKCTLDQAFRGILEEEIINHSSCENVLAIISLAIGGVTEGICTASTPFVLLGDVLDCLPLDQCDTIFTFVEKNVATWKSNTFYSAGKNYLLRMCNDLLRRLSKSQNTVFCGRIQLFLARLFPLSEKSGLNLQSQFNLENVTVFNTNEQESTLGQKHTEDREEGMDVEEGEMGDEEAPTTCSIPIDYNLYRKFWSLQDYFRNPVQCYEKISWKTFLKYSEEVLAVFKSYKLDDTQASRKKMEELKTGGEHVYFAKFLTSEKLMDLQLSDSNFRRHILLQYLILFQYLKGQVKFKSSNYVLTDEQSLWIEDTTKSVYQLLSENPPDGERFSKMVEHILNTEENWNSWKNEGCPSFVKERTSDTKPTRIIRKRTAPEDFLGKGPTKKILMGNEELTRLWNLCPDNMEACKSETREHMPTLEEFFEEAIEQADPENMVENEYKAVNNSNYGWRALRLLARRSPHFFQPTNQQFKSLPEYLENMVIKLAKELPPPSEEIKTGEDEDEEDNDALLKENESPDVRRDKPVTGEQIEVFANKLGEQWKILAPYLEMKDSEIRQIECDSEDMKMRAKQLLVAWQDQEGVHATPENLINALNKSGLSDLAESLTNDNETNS
# How it was run: as §1
# [3] = biological target: A0A087WXC5|O95299|H7C2X4 (UniProt O95299)
# How it was run: as §1
# [4] = biological target: A0A087WY00|F8W6H6|Q9Y4I1|Q9Y4I1-2|Q9Y4I1-3|G3V394 (UniProt Q9Y4I1)
# How it was run: as §1
# [5] = biological target: T2, A0A087WYG2|E9PFH7|Q9UPT6 (UniProt Q9UPT6)
# T2 sequence (whole entry): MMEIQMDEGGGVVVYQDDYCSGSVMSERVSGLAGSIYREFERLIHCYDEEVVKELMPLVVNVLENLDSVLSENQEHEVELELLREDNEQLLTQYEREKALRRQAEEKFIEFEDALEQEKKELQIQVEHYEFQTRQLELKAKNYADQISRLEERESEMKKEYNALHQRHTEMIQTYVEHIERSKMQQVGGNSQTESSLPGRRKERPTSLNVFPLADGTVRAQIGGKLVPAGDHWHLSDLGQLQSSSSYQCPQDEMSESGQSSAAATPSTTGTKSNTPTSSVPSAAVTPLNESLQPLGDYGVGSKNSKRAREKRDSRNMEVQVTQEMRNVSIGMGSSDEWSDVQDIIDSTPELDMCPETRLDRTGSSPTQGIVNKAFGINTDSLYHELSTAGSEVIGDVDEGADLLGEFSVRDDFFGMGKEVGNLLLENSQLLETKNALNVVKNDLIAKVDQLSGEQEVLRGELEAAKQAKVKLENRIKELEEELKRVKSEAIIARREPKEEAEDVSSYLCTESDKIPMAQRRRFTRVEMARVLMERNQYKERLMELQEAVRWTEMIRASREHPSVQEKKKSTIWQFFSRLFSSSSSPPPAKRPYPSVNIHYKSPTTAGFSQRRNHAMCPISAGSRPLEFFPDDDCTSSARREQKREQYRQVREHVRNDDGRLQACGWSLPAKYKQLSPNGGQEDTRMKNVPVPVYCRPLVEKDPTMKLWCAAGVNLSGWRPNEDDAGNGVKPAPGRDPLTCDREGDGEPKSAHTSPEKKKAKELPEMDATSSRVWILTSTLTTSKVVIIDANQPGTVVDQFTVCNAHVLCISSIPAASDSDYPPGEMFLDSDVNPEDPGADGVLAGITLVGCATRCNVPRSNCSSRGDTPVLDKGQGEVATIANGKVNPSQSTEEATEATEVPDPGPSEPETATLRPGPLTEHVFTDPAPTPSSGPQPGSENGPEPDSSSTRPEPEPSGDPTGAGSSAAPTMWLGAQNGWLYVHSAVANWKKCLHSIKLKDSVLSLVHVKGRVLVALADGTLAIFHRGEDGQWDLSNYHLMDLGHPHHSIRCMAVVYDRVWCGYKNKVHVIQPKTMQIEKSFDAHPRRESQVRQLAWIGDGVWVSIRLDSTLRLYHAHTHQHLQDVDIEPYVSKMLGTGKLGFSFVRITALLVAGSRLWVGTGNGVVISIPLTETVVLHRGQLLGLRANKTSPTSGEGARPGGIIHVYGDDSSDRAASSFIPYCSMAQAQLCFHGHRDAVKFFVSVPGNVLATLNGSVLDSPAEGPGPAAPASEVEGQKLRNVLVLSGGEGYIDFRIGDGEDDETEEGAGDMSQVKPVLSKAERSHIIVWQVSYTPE
# How it was run: as §1
# Chain of A0A087WXC5|O95299|H7C2X4 (O95299 whole entry, one chain of several): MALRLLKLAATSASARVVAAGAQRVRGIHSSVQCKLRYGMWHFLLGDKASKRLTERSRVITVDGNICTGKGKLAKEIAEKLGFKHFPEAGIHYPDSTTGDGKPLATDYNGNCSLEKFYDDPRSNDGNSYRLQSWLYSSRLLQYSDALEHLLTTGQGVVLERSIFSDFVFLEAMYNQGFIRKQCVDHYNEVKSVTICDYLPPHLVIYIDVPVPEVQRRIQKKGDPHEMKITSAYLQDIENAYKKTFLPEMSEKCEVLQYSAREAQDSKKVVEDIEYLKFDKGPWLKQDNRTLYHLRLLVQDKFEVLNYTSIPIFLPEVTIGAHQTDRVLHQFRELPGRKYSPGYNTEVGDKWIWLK
# Chain of A0A087WY00|F8W6H6|Q9Y4I1|Q9Y4I1-2|Q9Y4I1-3|G3V394 (Q9Y4I1 whole entry, one chain of several): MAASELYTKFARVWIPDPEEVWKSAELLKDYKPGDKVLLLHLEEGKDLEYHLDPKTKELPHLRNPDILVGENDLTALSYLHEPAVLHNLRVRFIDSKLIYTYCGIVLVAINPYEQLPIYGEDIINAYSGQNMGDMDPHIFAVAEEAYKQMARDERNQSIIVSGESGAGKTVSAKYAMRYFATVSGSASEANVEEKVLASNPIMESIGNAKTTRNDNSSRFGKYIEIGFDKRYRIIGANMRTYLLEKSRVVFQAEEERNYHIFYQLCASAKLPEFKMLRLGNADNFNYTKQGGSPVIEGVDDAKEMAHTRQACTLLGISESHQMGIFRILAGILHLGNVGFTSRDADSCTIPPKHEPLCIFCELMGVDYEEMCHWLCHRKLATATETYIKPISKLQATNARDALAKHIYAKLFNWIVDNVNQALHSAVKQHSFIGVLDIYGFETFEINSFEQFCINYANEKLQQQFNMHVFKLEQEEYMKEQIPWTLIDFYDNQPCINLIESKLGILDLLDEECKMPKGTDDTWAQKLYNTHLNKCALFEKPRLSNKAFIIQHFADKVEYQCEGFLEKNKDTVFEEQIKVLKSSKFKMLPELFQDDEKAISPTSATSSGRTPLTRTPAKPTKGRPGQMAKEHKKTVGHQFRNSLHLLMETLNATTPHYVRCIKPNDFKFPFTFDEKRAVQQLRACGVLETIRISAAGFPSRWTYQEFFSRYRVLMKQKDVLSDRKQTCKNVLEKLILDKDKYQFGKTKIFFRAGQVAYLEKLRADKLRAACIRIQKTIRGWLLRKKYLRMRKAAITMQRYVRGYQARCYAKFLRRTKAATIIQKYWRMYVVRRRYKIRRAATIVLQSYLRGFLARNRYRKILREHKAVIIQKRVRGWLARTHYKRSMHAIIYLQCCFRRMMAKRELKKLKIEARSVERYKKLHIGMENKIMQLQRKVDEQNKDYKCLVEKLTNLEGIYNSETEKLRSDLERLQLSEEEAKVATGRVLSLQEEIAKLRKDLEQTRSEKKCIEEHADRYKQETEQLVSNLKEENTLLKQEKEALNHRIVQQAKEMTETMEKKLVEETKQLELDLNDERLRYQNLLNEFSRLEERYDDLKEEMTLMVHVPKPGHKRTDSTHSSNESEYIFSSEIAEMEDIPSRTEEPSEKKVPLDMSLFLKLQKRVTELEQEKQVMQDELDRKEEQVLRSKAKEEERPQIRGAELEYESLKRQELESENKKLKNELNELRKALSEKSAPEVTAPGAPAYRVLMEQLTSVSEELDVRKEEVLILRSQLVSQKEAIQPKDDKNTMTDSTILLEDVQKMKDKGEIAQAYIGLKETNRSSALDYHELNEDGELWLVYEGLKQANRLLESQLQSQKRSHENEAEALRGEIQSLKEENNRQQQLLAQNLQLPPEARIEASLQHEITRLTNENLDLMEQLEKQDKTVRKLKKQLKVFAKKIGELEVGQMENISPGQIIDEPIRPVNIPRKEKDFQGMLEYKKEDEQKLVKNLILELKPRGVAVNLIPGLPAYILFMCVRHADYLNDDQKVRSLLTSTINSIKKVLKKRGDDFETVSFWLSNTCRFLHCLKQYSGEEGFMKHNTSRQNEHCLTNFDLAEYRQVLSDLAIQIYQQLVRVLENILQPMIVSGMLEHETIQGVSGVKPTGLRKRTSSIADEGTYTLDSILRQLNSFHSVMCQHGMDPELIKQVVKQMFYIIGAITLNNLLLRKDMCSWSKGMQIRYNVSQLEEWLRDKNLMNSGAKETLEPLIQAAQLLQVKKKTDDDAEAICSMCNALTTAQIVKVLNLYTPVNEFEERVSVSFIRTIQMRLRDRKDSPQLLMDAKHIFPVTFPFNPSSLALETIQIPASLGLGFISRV
# Chain of A0A087WWP8 (Q5VWQ0 whole entry): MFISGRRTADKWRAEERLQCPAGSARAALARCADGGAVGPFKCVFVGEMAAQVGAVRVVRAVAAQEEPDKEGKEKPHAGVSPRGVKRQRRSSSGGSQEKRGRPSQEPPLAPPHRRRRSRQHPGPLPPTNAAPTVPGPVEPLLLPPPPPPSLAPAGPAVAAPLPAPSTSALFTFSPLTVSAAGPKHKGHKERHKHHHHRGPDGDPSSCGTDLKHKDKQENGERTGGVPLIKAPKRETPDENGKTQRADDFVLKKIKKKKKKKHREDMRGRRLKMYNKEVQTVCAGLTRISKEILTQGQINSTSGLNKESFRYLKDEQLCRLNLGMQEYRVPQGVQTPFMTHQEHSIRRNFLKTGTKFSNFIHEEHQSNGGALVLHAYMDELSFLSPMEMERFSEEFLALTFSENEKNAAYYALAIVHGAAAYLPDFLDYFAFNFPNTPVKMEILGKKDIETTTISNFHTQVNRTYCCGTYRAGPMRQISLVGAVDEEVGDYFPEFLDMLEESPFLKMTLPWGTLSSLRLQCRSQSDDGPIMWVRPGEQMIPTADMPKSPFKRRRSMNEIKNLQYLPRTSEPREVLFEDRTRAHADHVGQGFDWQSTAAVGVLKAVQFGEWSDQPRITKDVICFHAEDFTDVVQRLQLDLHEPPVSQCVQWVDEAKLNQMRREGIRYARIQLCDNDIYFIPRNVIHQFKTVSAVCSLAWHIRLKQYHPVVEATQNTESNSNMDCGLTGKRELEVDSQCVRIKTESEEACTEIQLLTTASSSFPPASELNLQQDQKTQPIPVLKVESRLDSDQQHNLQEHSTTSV
compound,measurement,setting,value
Nc1ncnc2c1ncn2[C@@H]1O[C@H](COP(=O)(O)OP(=O)(O)OP(=O)(O)O)[C@@H](O)[C@H]1O [adenosine triphosphate],NP40-soluble protein abundance,[1]; concentration: 6mM,1.68 ± 0.048
same,NP40-soluble protein abundance,[1]; concentration: 8mM,1.68 ± 0.069
same,NP40-soluble protein abundance,[1]; concentration: 10mM,1.69 ± 0.063
same,NP40-soluble protein abundance,[2]; concentration: 1mM,1.509 ± 0.011
same,NP40-soluble protein abundance,[2]; concentration: 2mM,1.65 ± 0.068
same,NP40-soluble protein abundance,[2]; concentration: 4mM,1.89 ± 0.099
same,NP40-soluble protein abundance,[2]; concentration: 6mM,2.14 ± 0.2
same,NP40-soluble protein abundance,[2]; concentration: 8mM,2.31 ± 0.075
same,NP40-soluble protein abundance,[2]; concentration: 10mM,2.4 ± 0.13
same,NP40-soluble protein abundance,[3]; concentration: 1mM,1.03 ± 0.024
same,NP40-soluble protein abundance,[3]; concentration: 2mM,1.02 ± 0.033
same,NP40-soluble protein abundance,[3]; concentration: 4mM,0.982 ± 0.034
same,NP40-soluble protein abundance,[3]; concentration: 6mM,1 ± 0.022
same,NP40-soluble protein abundance,[3]; concentration: 8mM,1.02 ± 0.023
same,NP40-soluble protein abundance,[3]; concentration: 10mM,1 ± 0.034
same,NP40-soluble protein abundance,[4]; concentration: 1mM,2.94 ± 0.086
same,NP40-soluble protein abundance,[4]; concentration: 2mM,2.89 ± 0.071
same,NP40-soluble protein abundance,[4]; concentration: 4mM,2.94 ± 0.14
same,NP40-soluble protein abundance,[4]; concentration: 6mM,2.96 ± 0.19
same,NP40-soluble protein abundance,[4]; concentration: 8mM,2.96 ± 0.088
same,NP40-soluble protein abundance,[4]; concentration: 10mM,2.84 ± 0.062
same,NP40-soluble protein abundance,[5]; concentration: 1mM,0.979 ± 0.055
same,NP40-soluble protein abundance,[5]; concentration: 2mM,0.996 ± 0.054
same,NP40-soluble protein abundance,[5]; concentration: 4mM,0.993 ± 0.097
same,NP40-soluble protein abundance,[5]; concentration: 6mM,0.988 ± 0.094
same,NP40-soluble protein abundance,[5]; concentration: 8mM,0.959 ± 0.066
same,NP40-soluble protein abundance,[5]; concentration: 10mM,0.956 ± 0.029
